Test results taken from PubChem BioAssay (Tox21).
Inconclusive results are not listed. Activity calls are given as the source filed them. Unless noted, calls follow the shape of the full dose curve.

Tests used:
[1] = Nuclear factor erythroid 2-related factor 2/antioxidant responsive element (Nrf2/ARE) small molecule agonists: qHTS cell viability counter screen in human keratinocytes (AID 1919968; active = well fitted curve in the direction sought with a large enough effect in the repeat runs; an effect the other way counts as inactive or inconclusive; also: nearly all actives have a fitted effect of over 55% in size)
In short: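 Viability counter-screen: KeratinoSens reporter cells, DMSO-delivered compounds, 23 h at 37 C, CellTiter-Fluor fluorescence.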

[2] = Nuclear factor erythroid 2-related factor 2/antioxidant responsive element (Nrf2/ARE) small molecule agonists: luciferase reporter gene qHTS assay in human keratinocytes (AID 1919969); also: nearly all actives have a fitted effect of over 35% in size; also: potency is read from the fitted curve at half-maximal effect
[3] = target: Gonadotropin-releasing hormone receptor (Homo sapiens) (UniProt P30968); experiment: Human gonadotropin-releasing hormone receptor (GnRHR) small molecule agonists, calcium flux assay in GnRHR-HEK293 cells (AID 1920063); also: nearly all actives have a fitted effect of over 35% in size
Sequence of Gonadotropin-releasing hormone receptor (Homo sapiens) (P30968 whole entry, looked up): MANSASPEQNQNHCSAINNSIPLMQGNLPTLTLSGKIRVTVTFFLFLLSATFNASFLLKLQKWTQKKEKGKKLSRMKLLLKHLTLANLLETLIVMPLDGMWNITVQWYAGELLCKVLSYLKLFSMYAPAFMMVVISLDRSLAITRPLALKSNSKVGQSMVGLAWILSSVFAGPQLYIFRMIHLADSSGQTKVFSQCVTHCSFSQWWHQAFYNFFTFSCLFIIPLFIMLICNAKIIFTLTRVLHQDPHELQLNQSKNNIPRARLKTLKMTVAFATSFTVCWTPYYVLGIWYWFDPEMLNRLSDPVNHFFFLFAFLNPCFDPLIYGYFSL
In short: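 Tox21-format agonist screen using human GnRHR-expressing HEK293 cells and a fluorescent calcium dye; kinetic 3-min fluorescence reading after compound addition, 15-point concentration series run in triplicate.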

[4] = target: KiSS-1 receptor (Homo sapiens) (UniProt Q969F8); experiment: Human kisspeptin (KISS1R) small molecule agonists, calcium flux assay in KISS1R-HEK293 cells (AID 1920064; active = well fitted curve in the direction sought with a large enough effect in the repeat runs; an effect the other way counts as inactive or inconclusive)
Sequence of KiSS-1 receptor (Homo sapiens) (Q969F8 whole entry, looked up): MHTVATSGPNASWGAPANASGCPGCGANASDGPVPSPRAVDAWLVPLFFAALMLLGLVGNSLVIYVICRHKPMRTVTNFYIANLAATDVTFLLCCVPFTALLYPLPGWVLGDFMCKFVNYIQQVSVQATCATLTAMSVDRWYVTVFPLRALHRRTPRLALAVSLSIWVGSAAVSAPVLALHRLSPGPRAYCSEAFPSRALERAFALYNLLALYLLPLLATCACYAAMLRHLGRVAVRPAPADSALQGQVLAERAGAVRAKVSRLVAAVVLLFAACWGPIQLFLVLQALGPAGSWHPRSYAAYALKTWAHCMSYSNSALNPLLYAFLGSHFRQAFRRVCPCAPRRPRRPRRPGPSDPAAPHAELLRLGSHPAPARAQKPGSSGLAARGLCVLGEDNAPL
In short: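 Intracellular calcium mobilization in KISS1R-HEK293 cells was recorded by fluorescence (Ex/Em 480/540) for 3 min following compound addition to cells pre-loaded 1 h with calcium dye.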

[5] = G protein-coupled receptor (GPCR) small molecule agonists, calcium flux assay: HEK293 wild type cell line counter screen (AID 1920065)
In short: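 In this agonist-mode screen, ATP is the positive control and DMSO the vehicle. Cells grow 18 h before a 1 h dye incubation at 37 C; signal is taken at Ex/Em 480/540 over 3 min.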

[6] = p53 small molecule agonists, cell-based qHTS assay with human liver microsomes (AID 1963577);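 also: p53 response element beta-lactamase reporter cells with liver microsomes plus NADPH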
In short: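 p53RE-bla cells; 5 h settle, 37 C/5% CO2; cpd + HLM 0.5 mg/mL + NADPH 0.5 mg/mL (final); 16 h 37 C; LiveBLAzer 2 h RT dark; fluorescence readout.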

[7] = p53 small molecule agonists, cell-based qHTS assay with human liver microsomes: qHTS cell viability counter screen (AID 1963579); also: nearly all actives have a fitted effect of over 45% in size
In short: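 Luminescent CellTiter-Glo read-out, 30 min at room temperature, gauged cytotoxicity in p53RE-bla cells exposed 16 h at 37 C to DMSO-dissolved compounds with metabolic activation by human liver microsomes and NADPH, each 0.5 mg/mL final.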

[8] = p53 small molecule agonists, cell-based qHTS assay with rat liver microsomes: qHTS cell viability counter screen (AID 1963580); also: nearly all actives have a fitted effect of over 45% in size
In short: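 HCT-116 p53RE-bla, 4,000 cells/well, 5 h pre-incubation; cpd + rat liver microsomes 0.5 mg/mL + NADPH 0.5 mg/mL (final); 16 h, 37 C; CellTiter-Glo, 30 min RT; luminescence.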

[9] = p53 small molecule agonists, cell-based qHTS assay: qHTS cell viability counter screen (AID 1963581); also: nearly all actives have a fitted effect of over 45% in size
In short: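 Compounds are pinned onto HCT-116 p53RE-bla cells and left 16 h at 37 C. Following the reporter FRET read, ATP is quantified by CellTiter-Glo luminescence after 30 min at room temperature.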

[10] = p53 small molecule agonists, cell-based qHTS assay (AID 1963582; active = well fitted activation curve with a large enough effect in the signal ratio in the repeat runs, not every such curve was filed as active; the % refers to the signal ratio)
In short: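 Agonist activity was scored from beta-lactamase FRET fluorescence in p53RE-bla cells treated 16 h at 37 C with compounds in DMSO, substrate incubation being 2 h at room temperature.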

[11] = target: 5-hydroxytryptamine receptor 2A (Homo sapiens) (UniProt P28223); experiment: 5-hydroxytryptamine receptor 2A (HTR2A) small molecule agonists, cell-based qHTS assay (AID 1963587); also: nearly all actives have a fitted effect of over 30% in size
Sequence of 5-hydroxytryptamine receptor 2A (Homo sapiens) (P28223 whole entry, looked up): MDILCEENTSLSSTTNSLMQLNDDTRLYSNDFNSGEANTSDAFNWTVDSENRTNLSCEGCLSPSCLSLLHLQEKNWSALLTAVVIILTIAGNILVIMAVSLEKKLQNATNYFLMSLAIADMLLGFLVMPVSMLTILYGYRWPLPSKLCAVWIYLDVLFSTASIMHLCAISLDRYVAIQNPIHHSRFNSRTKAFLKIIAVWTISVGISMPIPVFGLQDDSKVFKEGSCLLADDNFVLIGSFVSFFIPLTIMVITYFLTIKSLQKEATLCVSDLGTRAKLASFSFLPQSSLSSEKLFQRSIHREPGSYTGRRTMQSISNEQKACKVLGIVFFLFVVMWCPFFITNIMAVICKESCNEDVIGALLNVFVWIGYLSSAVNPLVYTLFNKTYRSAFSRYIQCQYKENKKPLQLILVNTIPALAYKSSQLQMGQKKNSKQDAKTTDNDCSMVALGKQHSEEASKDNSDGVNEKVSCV
In short: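 Kinetic calcium-flux fluorescence (2 min, 1 sec intervals) after compound addition in agonist mode. HTR2A-CHO cells were cultured 18 h, then dye-loaded 1 h at 37 C.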

[12] = target: Muscarinic acetylcholine receptor M1 (Homo sapiens) (UniProt P11229); experiment: Cholinergic receptor muscarinic 1 (CHRM1) small molecule antagonists, cell-based qHTS assay (AID 1963588); also: nearly all actives have a fitted effect of over 40% in size
Sequence of Muscarinic acetylcholine receptor M1 (Homo sapiens) (P11229 whole entry, looked up): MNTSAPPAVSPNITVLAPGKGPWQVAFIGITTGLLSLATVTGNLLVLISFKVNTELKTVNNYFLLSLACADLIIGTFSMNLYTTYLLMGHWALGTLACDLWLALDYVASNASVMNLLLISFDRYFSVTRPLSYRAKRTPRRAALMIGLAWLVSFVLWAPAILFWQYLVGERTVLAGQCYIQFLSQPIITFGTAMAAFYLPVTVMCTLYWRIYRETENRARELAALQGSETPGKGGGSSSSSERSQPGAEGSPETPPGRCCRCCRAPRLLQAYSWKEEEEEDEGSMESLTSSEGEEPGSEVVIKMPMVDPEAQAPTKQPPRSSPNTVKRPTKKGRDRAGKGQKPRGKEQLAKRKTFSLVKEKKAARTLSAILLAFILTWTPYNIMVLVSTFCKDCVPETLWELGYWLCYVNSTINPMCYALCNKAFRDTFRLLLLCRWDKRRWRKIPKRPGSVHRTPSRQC
In short: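 CHRM1-CHO calcium-flux assay, antagonist mode. Cells were seeded 18 h, dye-loaded 1 h at 37 C and given compound for 5 min at RT, then acetylcholine was added at 50nM. FDSS fluorescence was read 3 min; 15 concentrations, three runs.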

[13] = target: Muscarinic acetylcholine receptor M1 (Homo sapiens) (UniProt P11229); experiment: Cholinergic receptor muscarinic 1 (CHRM1) small molecule agonists, cell-based qHTS assay (AID 1963589); also: nearly all actives have a fitted effect of over 35% in size
In short: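 Stable CHRM1-CHO cells (human receptor) were incubated 18 h, dye-loaded for 1 h at 37 C and exposed to test compounds for agonist activity, with calcium-dependent fluorescence followed kinetically.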

[14] = cAMP Responsive Elements (CRE) small molecule agonists, cell-based qHTS assay (AID 1963590)
In short: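 FRET-based beta-lactamase readout (LiveBLAzer B/G, 2 h RT) quantified CRE activation in HEK 293T CRE-bla cells after 3 h treatment with DMSO-dissolved compounds.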

[15] = cAMP Responsive Elements (CRE) small molecule antagonists, cell-based qHTS assay (AID 1963591; active = well fitted inhibition curve with a large enough effect in the signal ratio in the repeat runs, not every such curve was filed as active; the % refers to the signal ratio)
In short: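 qHTS in CRE-bla HEK 293T cells: compound in DMSO, then 0.25 uM NKH477 (final), 3 h at 37 °C/5% CO2; beta-lactamase FRET read-out after 2 h substrate incubation.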

[16] = target: Beta-2 adrenergic receptor (Homo sapiens) (UniProt P07550); experiment: Adrenergic beta2 receptor (ADRB2) small molecule antagonists, cell-based qHTS assay (AID 1963592); also: series mostly up to about 92 µM; nearly all actives have a fitted effect of over 50% in size
Sequence of Beta-2 adrenergic receptor (Homo sapiens) (P07550 whole entry, looked up): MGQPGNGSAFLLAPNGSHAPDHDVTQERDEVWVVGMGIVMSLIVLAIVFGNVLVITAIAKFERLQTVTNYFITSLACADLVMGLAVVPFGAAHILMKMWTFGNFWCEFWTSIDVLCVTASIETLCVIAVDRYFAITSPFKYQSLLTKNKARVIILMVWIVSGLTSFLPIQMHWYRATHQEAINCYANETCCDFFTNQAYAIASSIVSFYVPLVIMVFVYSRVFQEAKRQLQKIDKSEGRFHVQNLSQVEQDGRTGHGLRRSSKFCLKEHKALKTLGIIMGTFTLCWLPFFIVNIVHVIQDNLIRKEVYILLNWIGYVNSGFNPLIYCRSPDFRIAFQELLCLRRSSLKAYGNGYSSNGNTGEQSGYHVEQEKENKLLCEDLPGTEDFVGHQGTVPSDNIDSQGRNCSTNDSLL
In short: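 Cells (CHO, stable ADRB2 overexpression) incubated 18-20hr at 37C; compounds added from DMSO; agonist mix (1nM isoproterenol, 100uM IBMX, 25uM Ro-20-1724) added; 0.5hr RT; d2-cAMP and anti-cAMP-cryptate added; 1hr RT; 665/615 nm read.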

[17] = target: D(2) dopamine receptor (Homo sapiens) (UniProt P14416); experiment: Dopamine D2 receptor (DRD2) small molecule agonists, cell-based qHTS assay (AID 1963594); also: nearly all actives have a fitted effect of over 35% in size
Sequence of D(2) dopamine receptor (Homo sapiens) (P14416 whole entry, looked up): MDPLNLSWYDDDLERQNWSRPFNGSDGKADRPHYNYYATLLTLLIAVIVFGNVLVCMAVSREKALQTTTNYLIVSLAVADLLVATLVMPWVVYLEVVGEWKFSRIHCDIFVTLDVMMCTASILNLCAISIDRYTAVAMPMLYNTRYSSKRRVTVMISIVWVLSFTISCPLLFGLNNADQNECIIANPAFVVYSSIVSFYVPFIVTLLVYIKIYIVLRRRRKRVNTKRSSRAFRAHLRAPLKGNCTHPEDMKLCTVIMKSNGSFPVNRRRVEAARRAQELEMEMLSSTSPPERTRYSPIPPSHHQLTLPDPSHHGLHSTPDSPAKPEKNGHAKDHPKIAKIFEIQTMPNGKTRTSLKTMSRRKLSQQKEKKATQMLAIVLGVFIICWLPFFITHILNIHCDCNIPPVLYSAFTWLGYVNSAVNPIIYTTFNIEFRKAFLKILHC
In short: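 cAMP accumulation in DRD2-HEK293 cells measured by HTRF after 1 h detection; compounds added 10 min before NKH477 (200nM […]) forskolin-analogue stimulation, 30 min at room temperature, with Ro20-1724 present at 0.1 mM final.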

[18] = target: D(2) dopamine receptor (Homo sapiens) (UniProt P14416); experiment: Dopamine D2 receptor (DRD2) small molecule antagonists, cell-based qHTS assay (AID 1963595; active = well fitted inhibition curve with a large enough effect in the signal ratio in the repeat runs, with a control signal flat; the % refers to the signal ratio)
In short: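 Readout: HTRF cAMP, cAMP-d2 competing with cellular cAMP for anti-cAMP cryptate, read after 1 h. Cells: DRD2-HEK293. Conditions: 0.1 mM Ro20-1724, 12 nM quinpirole, 200 nM NKH477, 30 min RT.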

[19] = target: 5-hydroxytryptamine receptor 2A (Homo sapiens) (UniProt P28223); experiment: 5-hydroxytryptamine receptor 2A (HTR2A) small molecule antagonists, cell-based qHTS assay (AID 1963586); also: nearly all actives have a fitted effect of over 45% in size
In short: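 Antagonist-mode intracellular calcium assay: DOI (4 nM) added after 5 min compound pre-incubation at room temperature to dye-loaded HTR2A-CHO cells. Fluorescence followed for 3 min, sampled every second.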

[20] = p53 small molecule agonists, cell-based qHTS assay with rat liver microsomes (AID 1963578)
In short: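 Rat liver microsome activation: microsomes 0.5 mg/mL, NADPH 0.5 mg/mL final; p53RE-bla cells, 16 h 37 C; LiveBLAzer readout, 2 h RT dark.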

Measured: Potency

CC[C@@H](N)CO
not listed: [19] | [20]
inactive: all other assays above

CC(=O)c1cnccn1
not listed: [13] | [20]
inactive: all other assays above

O=C1OC(=O)C2C3C=CC(C3)C12 (stereo not given)
not listed: [7] | [8] | [9] | [17] | [18]
inactive: all other assays above

COc1ccc(OC)c(NC(=O)CC(C)=O)c1
not listed: [15] | [20]
inactive: all other assays above

Cc1ccccc1N1C(=O)c2cc(S(N)(=O)=O)c(Cl)cc2NC1C (stereo not given)
not listed: [11] | [12] | [13] | [14] | [15] | [17] | [19] | [20]
inactive: all other assays above

O=C1OCCN1/N=C/c1ccc([N+](=O)[O-])o1
not listed: [11] | [12] | [13] | [14] | [15] | [17] | [19] | [20]
inactive: all other assays above

NC(=O)C(=O)N/N=C/c1ccc([N+](=O)[O-])o1
active: [2] 29.8 µM
not listed: [9] | [17] | [20]
inactive: all other assays above
